# Data reported in PubChem BioAssay AID493174 (National Center for Advancing Translational Sciences (NCATS), 2011).
# Records with an inconclusive call do not appear. Activity calls are given as the source filed them. The call rests on the fitted dose curve; in most records, active means well fitted inhibition curve with a large enough effect; inconclusive means small, poorly fitted or top-dose-only effect; inactive means flat fitted curve, though single readings scatter.
# Test: Confirmatory Assay for General miRNAs Modulators and/or Inhibitors/Activators of miR-21: second round cherrypicks
# Conditions: HeLa miR-21 FLuc reporter, luciferase luminescence, 48 h
# Description: MLPCN Grant: 1 R21 NS059478-01 Assay Provider: Qihong Huang, The Wistar Institute NCGC Assay Overview: MicroRNAs (miRNAs) are endogenously encoded small (~20-25 nucleotides), nonprotein-coding RNAs that are involved in post-transcriptional repression of target messenger RNAs (mRNAs) (Le and Hannon, 2004). Estimated to be involved in the regulation of 30% of all protein-coding mRNAs (Filipowicz et al., 2008), miRNAs play a significant role in many biological processes including cellular differentiation and tissue development (Ghildiyal and Zamore, 2009).
# NCGC Assay Protocol Summary: Reagents: HeLa cells stably expressing firefly luciferase (FLuc) under the control of a CMV promoter (upstream) and a miR-21 binding sequence directly downstream of the gene. These cells endogenously express miR-21. Control compounds used were compound C3 (provided by collaborator), N6-phenyladenosine (MP Biomedicals, 0215379625), and DMSO. Assay Summary: 6uL of HeLa miR-21-FLuc cells in assay buffer (DMEM, Invitrogen #21063-029; 10% FBS, HyClone #SH30071.03) were dispensed at 2000cells/well (3.3 x 10^5 cells/mL) into Greiner solid-white TC-treated 1536-well plates using a Multidrop Combi (Thermo Fisher Scientific). […] After a 15 minute incubation to allow for cell lysis, luciferase activity was measured using a ViewLux CCD imager (PerkinElmer), with an average exposure time of 2-12 seconds. […]
smiles,measurement,value
O=c1c2ccccc2nc(Cc2ccccc2)n1-c1ccccc1,Potency,14.2 µM (active)
